High-throughput results (PubChem)
TDP1 cell CPT: qHTS for Inhibitors of human tyrosyl-DNA phosphodiesterase 1 (TDP1): qHTS in cells in presence of CPT; chicken DT40 Tdp1-/-;hTDP1 cells + 20 nM CPT, ATP luminescence, 48 h; Potency, µM (series often up to 46.2 µM), for the others: top-dose activity change, negative = growth inhibition, hits mostly inhibitors; 420,000 compounds, 12% hits; also: potency is read from the fitted curve at half-maximal effect; nearly all actives have a fitted effect of over 55% in size
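Cell growth measured by CellTiter-Glo luminescence after a minimum 48 h, 37 C compound exposure with 20 nM CPT in Tdp1-knockout DT40 cells stably expressing hTDP1, seeded 400/well; qHTS titration format.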
DT40 TDP1 no CPT: qHTS for Inhibitors of human tyrosyl-DNA phosphodiesterase 1 (TDP1): qHTS in cells in absence of CPT; DT40 Tdp1-/- hTDP1 cells, no CPT, ATP luminescence, 48 h; Potency, µM (top dose mostly 46.2 µM), inactives show at the top dose activity change, negative = growth inhibition, usual class: inhibitors; 420,000 compounds, 15% hits; AID 686978, 2013; also: potency is read from the fitted curve at half-maximal effect; nearly all actives have a fitted effect of over 55% in size
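Chicken DT40 Tdp1-/- cells complemented with human TDP1, screened without camptothecin (DMSO vehicle only), 400 cells/well. Compounds pin-transferred, cells incubated at 37 °C for at least 48 hr. Growth read as ATP-dependent luminescence (CellTiter-Glo, 30 min at RT).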
TDP1 block: qHTS Assay for Inhibitors of Tyrosyl-DNA Phosphodiesterase (TDP1). Tyrosyl-DNA phosphodiesterase 1 (Homo sapiens), Q9NUW8. recombinant TDP1, AlphaScreen DNA substrate cleavage. Potency, µM (top dose mostly 130 µM), for the others: at the highest dose activity change, negative = inhibition, usual class: inhibitors. 350,000 compounds, 0.28% hits. AID 485290, 2010; also: potency is read from the fitted curve at half-maximal effect; nearly all actives have a fitted effect of over 40% in size
Target sequence (Q9NUW8 whole entry, looked up): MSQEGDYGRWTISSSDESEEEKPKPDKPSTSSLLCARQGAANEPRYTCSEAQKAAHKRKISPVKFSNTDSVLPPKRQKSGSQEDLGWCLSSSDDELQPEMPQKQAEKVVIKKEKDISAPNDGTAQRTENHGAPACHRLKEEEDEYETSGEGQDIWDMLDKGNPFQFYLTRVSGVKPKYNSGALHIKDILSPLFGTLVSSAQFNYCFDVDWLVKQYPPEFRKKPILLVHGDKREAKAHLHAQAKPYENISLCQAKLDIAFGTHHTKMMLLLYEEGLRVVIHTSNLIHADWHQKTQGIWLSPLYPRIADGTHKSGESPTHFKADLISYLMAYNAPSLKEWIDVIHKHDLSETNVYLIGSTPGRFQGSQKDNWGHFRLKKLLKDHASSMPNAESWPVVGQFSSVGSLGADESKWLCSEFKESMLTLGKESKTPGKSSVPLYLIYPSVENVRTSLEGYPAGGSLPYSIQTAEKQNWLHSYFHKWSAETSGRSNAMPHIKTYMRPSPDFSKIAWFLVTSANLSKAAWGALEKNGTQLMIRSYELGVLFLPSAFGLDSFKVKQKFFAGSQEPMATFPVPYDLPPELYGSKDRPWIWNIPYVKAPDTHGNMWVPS
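Enzyme-compound mixtures sat 15 min at room temperature, followed by a 5 min reaction with 15 nM final substrate and 10 min with AlphaScreen beads. Recombinant human Tdp1 was used at 1 nM final.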
ELG1 repair inh: qHTS screen for small molecules that inhibit ELG1-dependent DNA repair in human embryonic kidney (HEK293T) cells expressing luciferase-tagged ELG1; HEK293T ELG1-luciferase reporter, luminescence, 16 h; DNA damage induced by 5-fluorouridine; 330,000 compounds, 2.3% hits; Potency, µM (highest dose often 46.1 µM), for inactives: at the highest dose activity change, negative = inhibition, most hits filed as inhibitors; also: potency is read from the fitted curve at half-maximal effect; nearly all actives have a fitted effect of over 55% in size
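In this reporter screen, reduction of luminescence relative to DMSO vehicle indicated activity. Compounds and 5-fluorouridine were added together to 2,000 cells per well, incubated for 16 hr at 37 °C, then developed with ONE-Glo.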
Giardia killer: Small Molecules that selectively kill Giardia lamblia: qHTS; AID 540267, 2011; activity change, % at 7.66 µM, hits read low; 340,000 compounds, 0.15% hits; Giardia lamblia trophozoite viability; in the data active = activity change below about -80%; inconclusive = between about -30% and that limit;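 also: parasites exposed to compound for two days anaerobically before the ATP read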
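Giardia trophozoites, 100 cells per well, were exposed to compounds for 48 hrs at 37 deg C under anaerobic conditions; viability was then read as ATP content by bioluminescence after 15-30 min at room temperature.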
IL-1B inflam inh: qHTS for Inhibitors of Inflammasome Signaling: IL-1-beta AlphaLISA Primary Screen | 360,000 compounds, 4.7% hits | THP-1 LPS/ATP IL-1B secretion, AlphaLISA, 16 h; hits give low values | activity change, % at 57.5 µM | AID 743279, 2014; in the data active = activity change below about -50%; inconclusive = mostly about -30% to -49%
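THP-1 cells pretreated 1 hr with compounds (up to 57.5 uM final), then stimulated with LPS (250 ng/mL final) plus ATP (1.25 mM final); secreted IL-1B measured by AlphaLISA after 16 hr, decreased signal indicating inhibition.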
Numbers without * were called inactive; ? = inconclusive; . = no result shown. Only some compounds are listed: those with a hit (about 19% of all), similar ones and a draw of the others. Unless noted, calls follow the shape of the dose curve; as a rule, active = well fitted curve in the direction sought with a large enough effect; inconclusive = small, poorly fitted or top-dose-only effect, or another doubt; inactive = no such curve, though single readings can be large; an effect the other way counts as inactive or inconclusive. % is scaled to controls: 0 for no effect and ±100 for the full control effect.

SMILES	TDP1 cell CPT	DT40 TDP1 no CPT	TDP1 block	ELG1 repair inh	Giardia killer	IL-1B inflam inh
Cc1c(Cl)cccc1NC(=O)Cn1cc(C(=O)C2CCCCC2)c2ccccc21	?	?	3%	.	.	.
CC(C)N1C(=O)CC(Nc2cccc3cccc(N)c23)C1=O (stereo not given)	23µM*	21µM*	6%	?	13	-1
CCN(CC)c1ccc(N=Cc2c(C)[nH]c3ccccc23)cc1	6.5µM*	9.2µM*	10%	-25%	7	23
C[C@H](CO)N1C[C@H](C)[C@H](CN(C)C(=O)c2cc(-c3ccccc3)on2)OCc2cnnn2CCCC1=O	4%	-20%	.	.	.	-1
COc1ccc(CCn2c(-c3ccco3)nc3nc4ccccc4nc32)cc1	16µM*	10µM*	9%	?	-5	-22
Cc1ccc(NC(=O)N/C=C/c2ccco2)cc1	?	-14%	-13%	?	-20	0
COc1cccc(C2(c3cccc(OC)c3)CC2C(=O)Nc2ccccc2Cl)c1 (stereo not given)	?	23µM*	1%	?	-23	11
Cc1cccnc1NC(=O)CCc1nnc2ccc(N3CCC4(CC3)OCCO4)nn12	2%	22%	4%	7%	7	7
CC1CN(S(=O)(=O)c2ccc(C(=O)N(CCCN(C)C)c3nc4c(Cl)cccc4s3)cc2)CC(C)O1 (stereo not given)	-29%	2%	6%	-1%	2	-54*
C=CC[n+]1cccc2cccc(O)c21	-17%	-20%	.	.	.	.
Cc1cccc(C(=O)NC2CC3CCCC(C2)N3C(=O)Nc2ccccc2)c1 (stereo not given)	-30%	?	.	-26%	-9	6
Cc1ccc(CNS(=O)(=O)c2ccc3c(c2)n(C)c(=O)n3C)cc1	?	?	.	8.2µM*	5	6
COc1ccc(-c2nc(CCl)cs2)cc1OC	4.6µM*	12µM*	11%	16%	0	1
CCc1noc(C)c1C(=O)NCCN1C(=O)S/C(=C\c2ccc(OC)cc2)C1=O	23µM*	16µM*	6%	-5%	-14	-23
CN(CC(=O)Nc1cccc(F)c1)C(=O)/C=C/c1ccc(S(=O)(=O)N2CCCCCC2)cc1	?	?	.	.	9	?
COc1ccc(C(=O)N2CCC3(CC2)CN(c2ccc(-c4ccccc4)cc2)C3)cc1	27%	?	.	.	.	.
Cc1cccc(Nc2nn3c(=O)c4cc5c(cc4nc3s2)OCO5)c1	0%	2%	.	.	.	.
COC(=O)C1=C(C(=O)OC)SC(=C2C(=S)C(C)(C)N(C(=O)C3CC3)c3ccccc32)S1	?	?	14%	-8%	-17	-50*
C=CC[C@@H](Cc1ccc(F)cc1)C(=O)OC[C@@H]1CCCN1C(=O)[C@H](CC=C)CC(=O)N(CCO)Cc1ccccc1	?	18µM*	-3%	?	6	-61*
CCOC(=O)N1CCN(C(=O)c2ccc(Cl)c(NC(=O)c3cccs3)c2)CC1	-19%	-22%	0%	-29%	?	-19
CCOc1ccc(-c2nnn(CC(=O)N3CCCC3)n2)cc1OCC	2%	-5%	5%	15%	-2	-7
CNS(=O)(=O)c1cc(-c2nn3c(C)nnc3c3ccccc23)ccc1C	?	?	9%	.	.	.
O=C(CCNS(=O)(=O)c1ccc(Cl)cc1)Nc1ccncc1	0%	-29%	0%	?	-3	38
CCN1C(=O)[C@H]2[C@H]3[C@H](O)[C@H](O)C/C(=N\OC[C@@H](C)[C@H](OCc4ccccc4)C(C)C)[C@@H]3CC[C@H]2C1=O	.	.	3%	-6%	.	.
O=C(CNC(=O)c1ccccc1F)NCCOc1cccc(Cl)c1Cl	7%	-15%	4%	1%	17	0
SMILES	TDP1 cell CPT	DT40 TDP1 no CPT	TDP1 block	ELG1 repair inh	Giardia killer	IL-1B inflam inh
CCCCNS(=O)(=O)c1ccc(C)c(-c2nnc3c4ccccc4c(C)nn23)c1	?	16µM*	0%	.	.	.
Cc1nc2sc(-c3ccccc3)cc2c(=O)n1N	?	?	5%	?	-12	-23
Cc1nc2ccccn2c1C(=O)N/N=C/c1cc(C)n(-c2ccc(Br)cc2)c1C	18µM*	21µM*	9%	?	-11	-22
NC1=C(Cl)C(=O)c2ccccc2C1=O	5.2µM*	4.6µM*	.	.	-26	-13
CCCCCCCCCN(CCCCCCCCC)c1ccc(/C=C/c2ccnc3ccccc23)cc1	1%	5%	.	.	.	.
COc1ccc(C(=O)Nc2nnc(-c3ccccc3)o2)cc1OC	?	23µM*	7%	-29%	-12	-11
CSc1ccc(/C=C(/NC(=O)c2ccccc2)C(=O)N2CCN(C)CC2)cc1	-2%	5%	-9%	1%	-9	-17
Cc1ccc(C)c(N2CCN(C(=O)Cn3nc(Cc4cccnc4)c4ccccc4c3=O)CC2)c1	?	23µM*	4%	.	.	.
CCN1C(=O)/C(=C/c2cn(-c3ccccc3)nc2-c2cccnc2)SC1=S	-8%	-34%	.	.	-5	-4
N#C/C(=C\c1c(F)cccc1Cl)C(=O)NC1CC1	?	?	2%	-15%	0	-74*
CC(=O)c1cccc(N/C=C\C(=O)c2ccc(C)cc2)c1	-17%	?	5%	?	-24	8
